# Data published in the OligoGym collection.
# Molecular target: CEACAM7
# Experiment: pooled miR-30 sensor sort-seq; sequence = guide strand
# Conditions: shRNA
# Note: reference of the scale not given here.
row,Sequence,sensor-assay potency score (higher = more potent)
1,TTCTTTTATAACGTGTAGGGTA,-0.399
2,TATCTTTGTTCTCCACCGGATT,-1.29
3,TAACGTTCTGGATCAGCAGGGT,0.257
4,TCGATAGTTGGCATGCACCCTT,-0.656
5,AACTCTAACAGGGACCACCGTG,-1.13
6,ATATCCTATAATTCGATAGTTG,-1.04
7,AATCATGATGCTGACAGCGGTC,-0.463
8,TTCATTCACAAGATTTTCTTTT,-0.349
9,ATATCTTTGTTCTCCACCGGAT,-0.501
10,TTATATTTTTTACATATCCTAT,-0.681
11,TACTTCTTCATTCACAAGATTT,-1.52
12,AACTTGCTTGTACTGACTCATA,-1.59
13,TTGTCTCTCGACCGTTGTGTGC,-1.35

# Molecular target: CELA2A
# Experiment: as above
# Conditions: shRNA
row,Sequence,sensor-assay potency score (higher = more potent)
1,ATACTGGTTTTCACGCTGCTGC,-1.06
2,TAGTAGTTGCAGCCGAGGCGAG,-1.3
3,TTGGTTGGAGTTCCAGTCCTTG,-0.732
4,AATCTTAGAGACACTGACTGCC,0.508
5,ATGTAATTGGAGACCCGCGTGA,-0.77
6,TTGCAGCTGGAGATCACGCCAT,-0.881
7,TTGTGGTAGTAGTTGCAGCCGA,-0.632
8,TTCTTCACCGCCAACCACCCTA,-0.855
9,TACCACTTGCCATTGGAGCTGT,0.0148
10,TTATATTATTTTCCTTCTGTGA,-1.25
11,TCTTAGAGACACTGACTGCCAG,-0.61
12,TGTGGTAGTAGTTGCAGCCGAG,-0.0375

# Molecular target: CENPE
# Experiment: as above
# Conditions: shRNA
row,Sequence,sensor-assay potency score (higher = more potent)
1,TTTATCAACAGTTTCTTTGTGT,1.24
2,TTTGTCAATAGTTTCCTGCTGC,0.514
3,TTTGCTTGTATGTAGTTGCAAG,-0.96
4,TTGTCTTGTATCTCTTTCCTCA,0.236
5,TTAGTTGCATCTCTTGATCTTT,0.409
6,TGTAGTATCTGAGTCAACCTTA,0.878
7,TTGGAGTTCATTTTTCTCCTGT,0.691
8,TTGTGTGGTAGGATTAACCTGG,0.117
9,TTTTGATTTATCTAAATCCTTT,-0.683
10,TTGACATCTTTTTTTAACGTAA,-0.388
11,TAGCTCTTGATGTAACATGAGG,-1.24
12,TAACACTCTCTAACATTTGTTG,0.0489
13,TAGCTGTTCATTTTGCTGCTTT,-0.023
14,TTGAAGAACTTCTTGCAGCCTC,0.172
15,TTACTTGGTGGTTCTGTCGGTC,0.00856
